Source: PubChem BioAssay
Sampled rows, rich in hits. Any-hit rate of the full collection: about 31%.
PLAP activator – activates human placental alkaline phosphatase; purified PLAP enzyme, luminescent substrate read-out; active compounds read high; activation fold at 20 µM; actives 1.2% (n = 96,000); AID 696; in the data active means activation fold above about 2
Target sequence (P05187 whole entry, looked up): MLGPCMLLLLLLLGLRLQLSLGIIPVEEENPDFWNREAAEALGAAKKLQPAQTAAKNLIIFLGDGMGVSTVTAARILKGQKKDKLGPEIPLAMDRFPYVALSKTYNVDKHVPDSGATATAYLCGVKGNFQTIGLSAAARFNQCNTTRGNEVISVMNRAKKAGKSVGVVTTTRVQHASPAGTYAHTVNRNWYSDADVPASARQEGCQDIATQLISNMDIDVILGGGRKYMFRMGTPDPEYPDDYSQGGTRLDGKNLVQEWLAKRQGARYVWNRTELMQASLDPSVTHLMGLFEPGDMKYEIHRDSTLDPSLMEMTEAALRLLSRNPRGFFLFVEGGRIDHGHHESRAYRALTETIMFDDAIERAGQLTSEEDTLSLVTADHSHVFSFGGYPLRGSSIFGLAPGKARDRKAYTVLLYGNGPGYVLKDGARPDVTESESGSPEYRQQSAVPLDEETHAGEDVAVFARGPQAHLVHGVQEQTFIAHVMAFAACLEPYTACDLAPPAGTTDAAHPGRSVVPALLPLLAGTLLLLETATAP
CYP2C9 activ – increases human cytochrome P450 2C9 activity | P11712 | recombinant CYP2C9, luciferin-H conversion, luminescence; active compounds read high; factor 1 = untreated enzyme, 0 = blocked | activation factor at 5 µM | actives 1.4% (n = 96,000) | AID 1024;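 active means activation factor of 2 or more for CYP2C9 at a 5 µM dose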;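 further: 0 = sulfaphenazole-blocked wells and 1 = vehicle-only wells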
CYP2C19 inh – blocks human cytochrome P450 2C19. CYP2C19 Supersomes, luciferin-H EGE luminescence, 30 min. inhibition, % at 5 µM. actives 21% (n = 96,000). AID 778;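 active means CYP2C19 inhibition above a set limit at 5 µM in the primary screen, cut at about 50% in these data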;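 further: plate controls were negative control wells for no effect and 2.5 mM tranylcypromine positive control for full effect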
CYP2C9 inhib – human CYP2C9 inhibition; P11712; CYP2C9 Supersomes, luciferin-H conversion, luminescence; inhibition, % at 5 µM; actives 20% (n = 96,000); AID 777;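 active means blocking of liver enzyme CYP2C9 beyond about 50% at 5 µM, limit read from the data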
CYP2C19 activ – cytochrome P450 2C19 (human) activation; activation factor at 5 µM; 96,000 tested, under 10 active; P33261; AID 1025; recombinant CYP2C19, luciferin-H EGE luminescence; active compounds read high; 0 = fully inhibited enzyme, 1 = untreated enzyme;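 active means activation factor of at least 2 at 5 µM in the primary screen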;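 further: 0 = wells with 2.5 mM tranylcypromine and 1 = vehicle-only wells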
* marks the source's active call; other numbers are inactive results.

SMILES	PLAP activator	CYP2C9 activ	CYP2C19 inh	CYP2C9 inhib	CYP2C19 activ
CCOC(=O)CC(=O)CSc1nc(C)cc(C)c1C#N	1	0.7	70*	34	0.3
CC(=O)c1c(N2CCCC2)[nH]c(-c2ccccc2)nc1=S	1.3	0.8	51*	25	0.5
CCC1(C)C2(C#N)C(N)=NC(OC)(OC)C12C#N (centres undefined)	1	1.2	-27	-18	1.3
Cc1ccc(N2C(=O)c3ccccc3C2Nc2ccc(S(=O)(=O)N3CCCCC3)cc2)nc1 (centres undefined)	1.5	0.6	14	36	0.9
CSc1ccc(CNc2ccc(Cl)cc2)cc1	0.8	1	96*	3	0
CCNc1c2c3c(cccc3n(C)c1=O)C(=O)c1ccccc1-2	0.9	0.5	18	53*	0.8
O=C(O)c1cc(S(=O)(=O)Nc2ccc3oc(=O)sc3c2)ccc1O	1.1	0.1	23	85*	0.8
Nc1nc(CSCCO)nc(Nc2ccccc2)n1	1	0.9	15	13	0.9
COc1ccc2[nH]c(=O)c(CN(Cc3ccccc3)Cc3nnnn3CC3CCCO3)cc2c1 (centres undefined)	1.4	0.6	72*	43	0.3
CC(C)(C)c1cc(C(C)(C)C)cc(S(=O)(=O)CCc2ccccn2)c1	1.8	0.8	17	22	0.8
CCOc1ccccc1CNC(=O)C1CCN(C(=O)c2sccc2-n2cccc2)CC1	1.3	1.1	84*	-8	0.2
COc1ccc(S(=O)(=O)NCCc2csc(-c3cccnc3)n2)cc1	0.9	0.4	93*	60*	0.1
O=C(OCCN1CCN(c2ncc(C(F)(F)F)cc2Cl)CC1)c1ccc(Cl)cc1	1.6	0.3	14	67*	0.9
CCOC(=O)c1cc(NC(=O)c2ccoc2C)cc(C(=O)OCC)c1	1.3	0.5	40	52*	0.6
COCCn1c(SCc2nc3ccccc3c(=O)[nH]2)nnc1-c1ccncc1	1.2	0.6	52*	38	0.5
COc1ccc(NC(=O)CC2C(=O)N(c3ccc(Cl)cc3)C(=S)N2CCc2ccncc2)cc1 (centres undefined)	1.1	0	88*	97*	0.1
CCOC(=O)c1ccccc1NC(=O)COC(=O)c1ccc(C)c(S(=O)(=O)N2CCOCC2)c1	0.9	0.4	19	61*	0.8
Cc1ccc2nc(-c3ccccc3)cc(C(=O)NCCCn3ccnc3)c2c1	1.1	0	81*	98*	0.2
CC(=O)N1CCc2cc(S(=O)(=O)NC(CC(C)C)C(=O)N3CCc4ccccc4C3)ccc21 (centres undefined)	1.4	0.6	28	43	0.7
O=c1nc2ccccc2c(NS(=O)(=O)c2ccc(Cl)cc2)n1-c1ccccc1	1.1	0.9	10	5	0.9
COc1ccc(C(C)NC(=O)c2ccoc2C)cc1OC (centres undefined)	0.9	0.9	20	8	0.8
CCn1c(=O)c2cc(C(=O)NCCN3CCOCC3)sc2c2ccccc21	1.6	1.1	21	-15	0.8
COc1ccc(CCNc2oc(-c3ccc(OC)c(OC)c3)nc2C#N)cc1	0.8	0.5	52*	53*	0.5
C=CCn1c(SC(C)C(=O)NCc2ccc3c(c2)OCO3)nnc1C1CCCCC1 (centres undefined)	1.8	0.4	56*	57*	0.4
COc1cccc(CNCCOCCO)c1OC	1.1	1.1	3	-8	1
SMILES	PLAP activator	CYP2C9 activ	CYP2C19 inh	CYP2C9 inhib	CYP2C19 activ
O=C(CN(c1ccc(Cl)cc1)S(=O)(=O)c1ccccc1)N/N=C/c1ccco1	1.7	0.2	98*	82*	0
Cn1c(=O)c2c(nc(SCC(=O)O)n2Cc2cccc(C(F)(F)F)c2)n(C)c1=O	1.2	0.9	-2	8	1
Cc1ccc(NC(=O)CC2COc3ccccc3O2)cc1 (centres undefined)	1	0.7	69*	29	0.3
COc1ccc(-c2ccc(SCC(=O)Nc3cc(C)on3)nn2)cc1OC	1	0.7	3	35	1
CCCCn1c(=N)n(CC(O)COc2ccccc2)c2ccccc21 (centres undefined)	1.3	0.8	42	16	0.6
O=C(Nc1nccs1)C1CCN(S(=O)(=O)c2c(Cl)cccc2Cl)CC1	1	0.6	92*	40	0.1
Cc1cc(C)n2c(SCC(=O)Nc3ccccc3)nnc2n1	0.8	1	29	-5	0.7
CCOC(=O)c1ccc(NC(=O)c2ccc3c(c2)OCO3)cc1	0.8	1	3	0	1
OC(COc1ccc(Br)cc1)CN1CCOCC1 (centres undefined)	1	1	21	3	0.8
COc1cc(C2c3c(-c4cc(C)cc(C)c4O)n[nH]c3C(=O)N2CCCO)cc(OC)c1OC (centres undefined)	2.1*	0.6	3	44	1
c1ccc2c(c1)nc(N1CCN(C3CCCCC3)CC1)c1nnnn12	0.9	0.9	48	8	0.5
CC(C)CN1C(=O)NC(NC(=O)c2ccco2)(C(F)(F)F)C1=O (centres undefined)	1.4	0.8	56*	16	0.4
O=C(CCc1ccccc1)Nc1ncn[nH]1	2.6*	1.1	-13	-10	1.1
CCOc1ccc(NC(=O)c2nccnc2CO)cc1	1	0.7	30	32	0.7
COC(=O)c1ccccc1S(=O)(=O)N(Cc1cc2ccc(OC)cc2[nH]c1=O)CC1CCCO1 (centres undefined)	1.6	0.1	38	90*	0.6
O=C(Nc1nccc(-c2cccs2)n1)c1ccccc1Cl	1	0.9	28	5	0.7
CN1c2ccccc2Oc2c(c(=O)n(C)c(=O)n2C)C1c1cccc([N+](=O)[O-])c1 (centres undefined)	1	0.5	23	54*	0.8
CC(C)OCCCNc1nc2c([nH]1)c(=O)n(C)c(=O)n2C	0.9	1	-4	0	1
CCOc1ccccc1C1CC(=O)NC(SCC)=C1C#N (centres undefined)	1.2	0.7	39	26	0.6
O=C(Cn1cc2c(n1)CCCC2)NCCCN1CCN(c2ccccc2F)CC1	1	1.1	20	-7	0.8
CCOc1ccc(S(=O)(=O)Nc2cccc(N(C)S(C)(=O)=O)c2)cc1	1.5	1.2	93*	-20	0.1
COc1cc2cc(CN(Cc3nnnn3Cc3ccccc3)CC3CCCO3)c(=O)[nH]c2cc1OC (centres undefined)	1.7	0.3	98*	68*	0
O=C(NCCCN1CCCC1=O)c1cncc(Br)c1	1.2	1.1	-13	-8	1.1
CCCCC(=O)Nc1c(C)cc(C)cc1Cl	0.9	0.9	26	13	0.7
Cc1ccccc1NC(=O)c1cccc(N2C(=O)C3C4CCC(C4)C3C2=O)c1 (centres undefined)	0.8	0.4	40	57*	0.6
SMILES	PLAP activator	CYP2C9 activ	CYP2C19 inh	CYP2C9 inhib	CYP2C19 activ
O=C(Cc1coc2ccc3ccccc3c12)Nc1nccs1	0.9	0.6	11	39	0.9
CCOc1ccccc1OCCn1nnc2ccccc21	0.7	1.8	83*	-76	0.2
Cc1[nH]n(C(C)(C)C)c(=O)c1Sc1ccc(Cl)cc1	1	0.5	54*	54*	0.5
Cc1nnc(Oc2ccccc2)c2ccccc12	0.9	0.8	17	22	0.8
COc1ccc(NC(=S)Nc2ccccc2F)c(OC)c1	0.9	1.1	47	-14	0.5
Cc1cccc(Cn2c(C(C)O)nc3ccccc32)c1 (centres undefined)	0.9	1	31	-1	0.7
